Test [1] in a line: binders of probe aFSTL3 on microarray, primary screen, stem cell growth factor project, biochemical, small-molecule microarray, fluorescence 635/667 (AID 1064).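 Note: measures binding of the biotinylated anti-FSTL3 antibody to printed compounds.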 The note with it: higher = more signal.
A short description of test [2]: binders from COS7 lysate, DM2A8 probe, primary screen, torsin A project, cell lysate, small-molecule microarray, fluorescence 635/667 (AID 1065). The note with it: higher = more signal, COS7 lysate expressing mutant human TOR1A.
Test [3] can be described thus: binders of probe aFGF2 on microarray, primary screen, stem cell growth factor project, biochemical, small-molecule microarray, fluorescence 635/667 (AID 1067).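 Note: measures binding of biotinylated aFGF2 protein to printed compounds on slides; z-score merges feature fluorescence and signal-to-noise across triplicate slides.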 The note with it: higher = more signal.
Test [4] is described as follows: binders of probe aFGF10 on microarray, primary screen, stem cell growth factor project, biochemical, small-molecule microarray, fluorescence 635/667 (AID 1071).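 Note: score merges 667 nm spot intensity and signal to noise from triplicate slides.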 The note with it: higher = more signal.
The target of test [5] is Neurogenic locus notch homolog protein 2 (Homo sapiens) (UniProt Q04721). Briefly: Notch2 binders on small-molecule microarrays, primary screen, biochemical, small-molecule microarray, 635 nm fluorescence, stem cell growth factors (AID 1073). The note with it: Notch2 binding, higher = more signal.
Neurogenic locus notch homolog protein 2 (Homo sapiens), sequence (Q04721 whole entry, looked up, canonical isoform): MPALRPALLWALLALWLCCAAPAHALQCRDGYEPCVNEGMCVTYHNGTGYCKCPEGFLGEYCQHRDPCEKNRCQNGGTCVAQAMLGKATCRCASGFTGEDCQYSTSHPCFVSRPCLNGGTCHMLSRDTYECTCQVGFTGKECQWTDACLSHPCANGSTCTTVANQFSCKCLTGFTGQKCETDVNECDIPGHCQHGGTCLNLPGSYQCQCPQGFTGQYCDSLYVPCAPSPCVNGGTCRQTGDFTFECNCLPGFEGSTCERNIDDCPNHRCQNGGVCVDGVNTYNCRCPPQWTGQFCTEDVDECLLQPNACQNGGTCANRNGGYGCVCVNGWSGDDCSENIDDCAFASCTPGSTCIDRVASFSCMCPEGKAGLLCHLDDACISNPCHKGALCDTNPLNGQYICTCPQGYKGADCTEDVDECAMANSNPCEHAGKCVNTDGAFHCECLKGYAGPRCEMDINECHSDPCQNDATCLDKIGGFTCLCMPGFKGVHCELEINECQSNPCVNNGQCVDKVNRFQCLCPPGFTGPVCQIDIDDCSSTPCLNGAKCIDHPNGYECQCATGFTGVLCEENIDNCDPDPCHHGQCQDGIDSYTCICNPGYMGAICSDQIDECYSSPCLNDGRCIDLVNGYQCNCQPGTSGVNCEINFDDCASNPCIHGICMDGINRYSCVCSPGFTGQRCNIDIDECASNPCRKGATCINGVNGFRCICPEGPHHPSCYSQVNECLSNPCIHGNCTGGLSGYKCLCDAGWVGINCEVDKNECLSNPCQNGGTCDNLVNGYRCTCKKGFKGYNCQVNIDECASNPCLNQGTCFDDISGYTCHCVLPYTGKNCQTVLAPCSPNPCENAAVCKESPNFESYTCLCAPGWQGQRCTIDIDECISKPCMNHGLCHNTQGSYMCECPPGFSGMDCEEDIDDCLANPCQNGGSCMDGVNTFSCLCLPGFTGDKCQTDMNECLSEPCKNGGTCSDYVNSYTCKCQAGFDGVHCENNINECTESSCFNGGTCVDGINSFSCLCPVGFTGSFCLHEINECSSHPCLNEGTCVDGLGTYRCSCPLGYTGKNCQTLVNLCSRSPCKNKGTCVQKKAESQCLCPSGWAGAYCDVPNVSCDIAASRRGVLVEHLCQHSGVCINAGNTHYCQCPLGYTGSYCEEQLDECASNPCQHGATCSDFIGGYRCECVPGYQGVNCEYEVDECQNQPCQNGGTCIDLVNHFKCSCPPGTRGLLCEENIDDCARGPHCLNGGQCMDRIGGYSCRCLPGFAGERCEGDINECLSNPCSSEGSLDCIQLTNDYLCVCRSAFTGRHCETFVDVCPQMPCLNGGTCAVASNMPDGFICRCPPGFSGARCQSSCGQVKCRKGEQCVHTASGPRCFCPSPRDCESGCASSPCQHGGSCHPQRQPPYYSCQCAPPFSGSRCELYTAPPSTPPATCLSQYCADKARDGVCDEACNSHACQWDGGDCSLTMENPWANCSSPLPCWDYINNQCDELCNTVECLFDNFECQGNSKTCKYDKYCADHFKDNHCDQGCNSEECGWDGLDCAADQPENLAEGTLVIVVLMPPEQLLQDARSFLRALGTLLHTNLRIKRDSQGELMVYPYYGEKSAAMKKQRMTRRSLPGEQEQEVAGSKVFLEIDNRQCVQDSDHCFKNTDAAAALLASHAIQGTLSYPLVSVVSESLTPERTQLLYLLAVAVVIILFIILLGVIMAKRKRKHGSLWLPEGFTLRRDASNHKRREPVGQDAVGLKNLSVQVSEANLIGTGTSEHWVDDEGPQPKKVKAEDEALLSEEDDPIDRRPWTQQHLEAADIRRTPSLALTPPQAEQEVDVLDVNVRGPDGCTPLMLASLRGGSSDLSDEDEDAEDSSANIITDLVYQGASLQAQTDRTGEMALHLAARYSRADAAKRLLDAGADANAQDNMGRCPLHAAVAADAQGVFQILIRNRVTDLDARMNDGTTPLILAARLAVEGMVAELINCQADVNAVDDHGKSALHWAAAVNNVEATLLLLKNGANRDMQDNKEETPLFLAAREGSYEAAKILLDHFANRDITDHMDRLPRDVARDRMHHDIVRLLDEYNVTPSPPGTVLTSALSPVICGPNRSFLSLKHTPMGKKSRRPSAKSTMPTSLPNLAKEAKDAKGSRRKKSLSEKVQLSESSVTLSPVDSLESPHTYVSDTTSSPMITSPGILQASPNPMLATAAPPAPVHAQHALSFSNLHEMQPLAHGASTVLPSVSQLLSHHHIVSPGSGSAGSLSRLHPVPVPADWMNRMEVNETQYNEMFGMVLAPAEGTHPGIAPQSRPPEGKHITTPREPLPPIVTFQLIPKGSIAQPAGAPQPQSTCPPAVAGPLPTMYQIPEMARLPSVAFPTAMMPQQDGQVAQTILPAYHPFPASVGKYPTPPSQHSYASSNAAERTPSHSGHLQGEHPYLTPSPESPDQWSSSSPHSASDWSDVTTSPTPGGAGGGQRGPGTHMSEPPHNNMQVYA
Test [6] has as its target Pro-neuregulin-1, membrane-bound isoform (Homo sapiens) (UniProt Q02297). The test is described as follows: NRG1 binders on small-molecule microarrays, primary screen, psychiatric disease protein project, biochemical, small-molecule microarray, fluorescence 635/667 (AID 1075).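 Note: score combines 667 nm spot fluorescence with signal to noise.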 The note with it: NRG1 binding, 635 nm fluorescence, higher = more signal.
Test [7] relates to Neuregulin-1 EGF-like domain. Briefly: binders of neuregulin-1 EGF-like domain, primary screen, biochemical, small-molecule microarray, 635 nm fluorescence (AID 1081).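 Note: binding of the protein to compounds printed on small-molecule microarray slides.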 The note with it: small-molecule microarray binding, higher = more signal.
The nature of test [8]: FRG1 promoter luciferase signal modulators, primary screen, FRG1 inhibition for FSHD, cell-based, C2C12 myotubes, firefly/Renilla luciferase, luminescence (AID 1084). The note with it: higher = more signal, called active from +8 up or from −8 down.
Test [9] is described as follows: binders of probe aFST on microarray, primary screen, stem cell growth factor project, biochemical, small-molecule microarray, fluorescence 635/667 (AID 1086).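 Note: score merges 667 nm fluorescence with signal-to-noise of each printed compound spot.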 The note with it: higher = more signal.
A short description of test [10]: binders of probe aHhip on microarray, primary screen, stem cell growth factor project, biochemical, small-molecule microarray, fluorescence 635/667 (AID 1087).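 Note: score merges spot fluorescence at 667nm with spot signal to noise ratio.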 The note with it: higher = more signal.
In test [11] the test system is PRMT1 (protein arginine N-methyltransferase 1). Briefly: PRMT1 binders on small-molecule microarrays, primary screen, biochemical, small-molecule microarray, 635 nm fluorescence (AID 1088).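 Note: binding of Prmt1 protein to compounds spotted on small-molecule microarray slides.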 The note with it: small-molecule microarray binding, higher = more signal.
The nature of test [12]: yeast growth modulation, basal conditions, primary screen, YJM789 clinical isolate, OD600, 24 h (AID 1089).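 Note: growth of clinical yeast isolate S. cerevisiae YJM 789 seeded 1000 cells per well; test concentration not given here.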 The note with it: S. cerevisiae YJM789 growth, higher = more signal, called active from +8 up or from −8 down.
Test [13] in a line: fission yeast growth modulation, primary screen, strain 972, OD600, 24 h, no modulator (AID 1090).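 Note: basal condition with compound alone and no growth modifier present; test concentration not given here.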 The note with it: S. pombe 972 growth, higher = more signal, called active from +8 up or from −8 down.
Test [14] is described as follows: S. cerevisiae growth modulation with rapamycin, primary screen, strain BY4716, OD600, 96 h (AID 1091). Note: test concentration not given here. The note with it: higher = more signal, called active from +8 up or from −8 down.
Test [15] deals with Torsin-1A-interacting protein 2 (Homo sapiens) (UniProt Q8NFQ8). The test is described as follows: LULL1 binders on small-molecule microarray, primary screen, cell lysate, human LULL1 lysate, 635/667 nm fluorescence (AID 1092).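 Note: probe is lysate of COS7 cells overexpressing human LULL1; score merges per-feature 667 nm fluorescence with signal-to-noise.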 The note with it: hLULL1 lysate binding, 635 nm fluorescence, higher = more signal.
Torsin-1A-interacting protein 2 (Homo sapiens), sequence (Q8NFQ8 whole entry, looked up): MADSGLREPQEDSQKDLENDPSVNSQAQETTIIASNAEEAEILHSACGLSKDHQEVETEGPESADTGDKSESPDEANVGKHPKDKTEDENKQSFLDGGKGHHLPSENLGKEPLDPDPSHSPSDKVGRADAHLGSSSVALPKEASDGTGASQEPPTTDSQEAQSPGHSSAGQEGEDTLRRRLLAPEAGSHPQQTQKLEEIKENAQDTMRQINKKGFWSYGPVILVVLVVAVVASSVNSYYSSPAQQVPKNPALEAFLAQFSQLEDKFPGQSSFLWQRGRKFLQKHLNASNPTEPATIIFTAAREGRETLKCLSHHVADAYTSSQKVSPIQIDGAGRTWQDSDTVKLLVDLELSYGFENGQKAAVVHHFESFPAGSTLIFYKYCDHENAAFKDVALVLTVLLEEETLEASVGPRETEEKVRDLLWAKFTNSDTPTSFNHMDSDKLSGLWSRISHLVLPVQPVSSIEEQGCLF
Test [16] is described as follows: E. coli growth modulation, two-sided OD650, primary screen, E. coli filamentation project, strain DRC41, 24 h (AID 1093).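 Note: MC1000 strain lacking acrAB efflux and sulA so SOS filamentation is blocked; test concentration not given here.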 The note with it: OD650, 24 h, higher = more signal, called active from +8 up or from −8 down.
Test [17] can be described thus: small-molecule microarray binders of probe aLefty2, primary screen, biochemical, biotinylated probe, 635/667 nm fluorescence (AID 1094).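 Note: score merges spot fluorescence near 667 nm with spot signal-to-noise ratio.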 The note with it: higher = more signal.
Test [18] has as its system Noggin (protein binding on small-molecule microarray). Briefly: Noggin binders on small-molecule microarray, primary screen, biochemical, 635/667 nm fluorescence (AID 1095).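 Note: score merges 667 nm feature fluorescence with signal to noise over triplicate slides.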 The note with it: 635 nm fluorescence, higher = more signal.
Test [19] has as its target Neurogenic locus notch homolog protein 3 (Homo sapiens) (UniProt Q9UM47). Briefly: NOTCH3 binders on small-molecule microarray, primary screen, biochemical, 635/667 nm fluorescence (AID 1096). The note with it: NOTCH3 binding, 635 nm fluorescence, higher = more signal.
Test [20] is described as follows: small-molecule microarray binders of probe aEGFR, primary screen, biochemical, biotinylated probe, 635/667 nm fluorescence (AID 1097).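 Note: probe is a biotinylated anti-EGFR antibody binding compounds printed on slides; score combines fluorescence near 667 nm and signal to noise of each spot.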 The note with it: higher = more signal.

The source made the active and inactive calls.

Pro-neuregulin-1, membrane-bound isoform (Homo sapiens), sequence (Q02297 whole entry, looked up, the tested form may be a part, canonical isoform): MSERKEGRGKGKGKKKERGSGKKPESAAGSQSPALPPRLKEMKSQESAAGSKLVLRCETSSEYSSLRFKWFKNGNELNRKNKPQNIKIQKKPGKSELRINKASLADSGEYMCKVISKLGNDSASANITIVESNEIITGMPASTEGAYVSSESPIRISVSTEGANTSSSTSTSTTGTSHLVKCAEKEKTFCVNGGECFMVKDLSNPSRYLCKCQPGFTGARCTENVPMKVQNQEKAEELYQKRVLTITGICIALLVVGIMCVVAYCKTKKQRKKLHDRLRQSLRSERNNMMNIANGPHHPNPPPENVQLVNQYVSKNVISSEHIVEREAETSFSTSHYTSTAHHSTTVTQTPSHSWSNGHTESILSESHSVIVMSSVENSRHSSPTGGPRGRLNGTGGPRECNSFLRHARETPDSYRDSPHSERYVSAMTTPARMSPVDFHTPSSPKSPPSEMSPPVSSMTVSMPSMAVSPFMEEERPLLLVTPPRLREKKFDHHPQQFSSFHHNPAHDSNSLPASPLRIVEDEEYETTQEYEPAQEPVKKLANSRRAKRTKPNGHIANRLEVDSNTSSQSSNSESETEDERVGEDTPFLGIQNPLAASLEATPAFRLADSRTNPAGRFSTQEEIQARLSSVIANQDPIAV

Regarding `C=CCNC(=O)[C@H]1[C@@H]2C(=O)O[C@@H](c3ccccc3)[C@@H](c3ccccc3)N2[C@@H](c2ccccc2OCCO)[C@]12C(=O)Nc1ccc(C#CCC(C(=O)OC)C(=O)OC)cc12`, the composite z-score in test [1] was 0.0775; in [2] it was 0.44; in [3] it was 0.0468; in test [4] it was 0.423; in test [5] it was 1.53; in [6], 1.46. The composite z-score in [7] came out at 1.34; in [9], 1.08; in test [10], 0.409; in test [11], 1.32; in [15] it was 3.25; in [17] it was 0.65. In addition, the composite z-score in test [18] amounted to 0.897; in [19] it was 1.05; in test [20], 0.486. The z-score in test [8] is -0.616 (inactive); in test [12], 1.93 (inactive); in [13], 2 (inactive); in test [14] it was 5.92 (inactive); in test [16] it was 0.587 (inactive).
For the compound `C=CCOC(=O)[C@H]1[C@@H]2C(=O)O[C@@H](c3ccccc3)[C@@H](c3ccccc3)N2[C@@H](c2ccc(OCCOC(=O)[C@@H]3C[C@@H]4C(=O)N[C@@H](CCCCNC(C)=O)C(=O)N4[C@@H]3c3ccc(O)cc3)cc2)[C@]12C(=O)Nc1ccccc12`, the composite z-score was -0.475 in test [1]; 0.973 in test [2]; -0.0512 in test [3]; 0.483 in [4]; 0.795 in [5]; 1.26 in test [6]. The composite z-score in [7] is 1.32; in test [9] it was -0.0579; in test [10] it was 0.0176; in [11], 1.54; in test [15], 2.6; in test [17], 0.0025. The composite z-score in test [18] is 1.14; in test [19] it was 1.08; in test [20] it was -0.0625. The z-score is 0.159 (inactive) in test [8]; 1.7 (inactive) in test [12]; -0.133 (inactive) in [13]; 3.53 (inactive) in [14]; -0.264 (inactive) in [16].
For `COCCOC(=O)N1C(=O)[C@@]2(c3cc(C#CC4(O)CCCCCC4)ccc31)[C@H](c1ccc(OCCO)cc1)N1[C@H](c3ccccc3)[C@H](c3ccccc3)OC(=O)[C@H]1[C@@H]2C(=O)N1CCN(c2ncccn2)CC1`, the composite z-score in test [1] was -0.407; in [2], 0.485; in test [3] it was -0.0242; in test [4] it was 0.612; in [5] it was 1.03; in test [6] it was 1.09. Further, the composite z-score was 0.966 in [7]; 0.557 in test [9]; -0.0645 in [10]; 1.56 in test [11]; 2.69 in [15]; -0.136 in test [17]. The composite z-score in [18] is 1.67; in test [19] it was 1.08; in [20], -0.108. The z-score was -0.254 (inactive) in test [8]; 2.64 (inactive) in [12]; 2.26 (inactive) in test [13]; 6.24 (inactive) in test [14]; 0.0846 (inactive) in [16].
`N#Cc1ccc(NN2C(C(O)C(c3ccccc3)c3ccccc3)C=CC3C(=O)N(c4ccccc4)C(=O)C32)cc1` (stereo not given): the composite z-score in test [1] is 0.223; in [2], 0.135; in test [3], -0.0462; in [4], 0.952; in test [5], 1.65; in [6], 1.77. Further, the composite z-score was determined as 1.15 in [7]; 1.93 in test [9]; 0.0585 in [10]; 1.07 in test [11]; 3.58 in test [15]; 0.167 in test [17]. Also, the composite z-score in test [18] came out at 0.297; in [19], 1.01; in test [20], 0.0981. Also, the z-score in [8] was -0.621 (inactive); in [12], 0.43 (inactive); in test [13], 1.25 (inactive); in [14], 5.53 (inactive); in [16], -0.0873 (inactive).
For `CC(C)C[C@@H]1NC(=O)[C@@H]2C[C@H](C(=O)NCc3ccc(F)cc3)[C@H](c3cccc(OCCO)c3)N2C1=O`, the composite z-score in test [1] was 0.0163; in test [2] it was 0.297; in test [3] it was -0.0861; in [4] it was 0.362; in [5], -0.575; in test [6] it was -0.0212. Moreover, the composite z-score is 1.32 in [7]; -0.405 in test [9]; -0.236 in [10]; 1.38 in [11]; 2.14 in [15]; -0.0674 in test [17]. Moreover, the composite z-score in test [18] is 0.572; in [19] it was 0.552; in [20], -0.147. For the same compound, the z-score in test [8] was -0.148 (inactive); in test [12] it was -1.84 (inactive); in test [13] it was -0.161 (inactive); in test [14], -0.425 (inactive); in [16], 1.64 (inactive).
Regarding `Cc1ccc(S[C@]2(C(=O)NCCCN(C)C)CC(=O)N(Cc3ccccc3C(F)(F)F)[C@@H]2c2ccc(CO)cc2)cc1`, the composite z-score in test [1] was 0.678; in test [2], -0.554; in test [3] it was -0.138; in test [4], -0.572; in test [5], -1.37; in [6], 0.907. For the same compound, the composite z-score in [7] is -1.08; in test [9], 0.0539; in [10], -0.0994; in test [11] it was 0.486; in test [15] it was 1.91; in [17], 0.0446. The figures for the composite z-score in [18], in test [19] and in [20] were -0.858, -1.3 and -0.227, respectively. For the same compound, the z-score in [8] is -1.31 (inactive); in [12] it was -0.339 (inactive); in [13] it was -0.543 (inactive); in test [14], -0.914 (inactive); in test [16], 0.783 (inactive).
